Percent Effect data for 51 compounds are collected here from ChEMBL document CHEMBL3988442, “University of Dundee, Small-Polar-MMV Screening Library” (2021).

The structures appear in SMILES notation.

In test [1] the target is T1, Aspartate--tRNA(Asp/Asn) ligase (Mycobacterium tuberculosis (strain ATCC 25618 / H37Rv)) (UniProt P9WFW3). Further: in the data most compounds retested in dose-response had high values.
T1 sequence (whole entry): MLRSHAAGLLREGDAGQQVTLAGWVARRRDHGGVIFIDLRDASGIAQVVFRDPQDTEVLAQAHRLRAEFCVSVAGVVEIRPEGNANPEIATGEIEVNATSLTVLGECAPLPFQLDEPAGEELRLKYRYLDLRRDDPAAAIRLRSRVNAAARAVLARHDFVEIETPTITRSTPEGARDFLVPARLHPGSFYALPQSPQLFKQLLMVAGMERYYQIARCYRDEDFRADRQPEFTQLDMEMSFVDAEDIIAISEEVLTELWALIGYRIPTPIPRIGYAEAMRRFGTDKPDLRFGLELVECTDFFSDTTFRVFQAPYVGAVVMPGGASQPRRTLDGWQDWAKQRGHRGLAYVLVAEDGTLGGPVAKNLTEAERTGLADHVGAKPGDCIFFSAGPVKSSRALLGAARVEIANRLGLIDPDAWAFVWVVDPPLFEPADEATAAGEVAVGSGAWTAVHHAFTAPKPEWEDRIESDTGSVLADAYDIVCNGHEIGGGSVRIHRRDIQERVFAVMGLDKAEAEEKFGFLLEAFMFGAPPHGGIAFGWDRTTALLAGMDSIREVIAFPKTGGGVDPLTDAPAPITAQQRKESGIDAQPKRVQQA
Description: Assay for Asp RNA synthetase-1 from Mycobacterium tuberculosis. In kind it is functional. The arrangement: scale not given: direction of the effect not stated beside the values. The settings on record: 30 µM.

Test [2] concerns the target Shiga toxin 2 (Escherichia coli O157:H7) (UniProt P09385+P09386). Kind of test: E. coli 0.157:H7 Shiga Toxin SOP - stx2 screening assay. Further details: scale not given: direction of the effect not stated beside the values. The note with it: 30 µM. The test is classed as functional.

On to `CC(=O)N1CC(=O)N(c2cnn(C)c2)CC12CCN(Cc1ccsc1)C2` (configuration not stated), for which the Percent Effect in test [1] was 4.83%; in test [2] it was -25.5%.

As to `Cc1nn(-c2ccccc2)nc1C(=O)N1CCCC1c1cnn(C)c1` (configuration not stated), the Percent Effect in test [1] amounted to 2.1%; in test [2] it was 18.4%.

For `NC(=O)C1CCC(NC(=O)COc2ccc(Cl)c(Cl)c2)CC1` (configuration not stated), the results for the Percent Effect in test [1] and in test [2] were 3.91% and -29.1%, respectively.

For the compound `COc1ccc(CN2C[C@@H](OCc3ccccn3)[C@H]3COC[C@H]32)cc1`, the Percent Effect worked out at 3.47% in test [1] and 12.7% in test [2].

As for `O=C(NC[C@]12COC[C@H]1CN(Cc1nccs1)C2)c1ccccc1`, the results for the Percent Effect in test [1] and in test [2] were -2.56% and -14.5%, respectively.

For the compound `CCOC(=O)c1sc2ccsc2c1CN`, the Percent Effect is -0.321% in test [1] and 42.1% in test [2].

Consider `CC(C)OCCN1CCN(C(=O)c2cccc(CC#N)c2)CC1`, for which the Percent Effect was 2.85% in test [1] and -12.3% in test [2].

Take `CC(C)(C)C(=O)N1C[C@H](c2ccsc2)[C@H]2CN(Cc3cccs3)CC[C@H]21`: the Percent Effect is -0.28% in test [1] and -20.2% in test [2].

Regarding `CCOc1cc(CNC(=O)N2CCC(Cc3cnn(C)c3)C2)ccn1` (configuration not stated), the Percent Effect is -2.52% in test [1] and 2.76% in test [2].

Turning to `Cc1ccccc1OCCC(=O)N1CCCC(n2cncn2)C1` (configuration not stated), the Percent Effect in test [1] was -3.32%; in test [2] it was 2.85%.

Turning to `CCN1CCN(Cc2coc(-c3cccc(F)c3)n2)CC1`, the Percent Effect in test [1] is -7.31%; in test [2], -35.5%.

On to `O=C(CN1CCc2c(ncn2C2CC2)C1)NC1CC1`, for which the Percent Effect in test [1] is -0.0146%; in test [2], 5.91%.

Turning to `O=S(=O)(c1ccccc1)N1CCN(CCn2ccnc2)CC1`, the figures for the Percent Effect in test [1] and in test [2] were -3.1% and 2.08%, respectively.

In the case of `O=C(CC1CCCCC1)N1CCN(C(=O)NCc2ccccn2)CC1`, the values for the Percent Effect in test [1] and in test [2] were 2.1% and 20.8%, respectively.

Regarding `Cn1ccnc1-c1ccccc1C(=O)N1CCc2c(nc(N)[nH]c2=O)C1`, the Percent Effect in test [1] was 2.08%; in test [2], -35.7%.

Consider `Cc1nc2n(n1)CC(Nc1cc(C(F)(F)F)nc3ncnn13)CC2` (configuration not stated), for which the results for the Percent Effect in test [1] and in test [2] were -5.49% and -1.67%, respectively.

With `Cc1ccc(CN2CCn3cc(CN(C)Cc4ccco4)nc3C2)o1`, the results for the Percent Effect in test [1] and in test [2] were 1.01% and -24.1%, respectively.

Turning to `Cc1nn(C)c(Cl)c1C1CCCN1C(=O)c1nccnc1N` (configuration not stated), the Percent Effect in test [1] is -0.929%; in test [2], 22.4%.

For the compound `Cc1cnn(C2CN(CC(=O)Nc3cccnc3)C2)c1`, the Percent Effect in test [1] was 3.91%; in test [2], 11%.

Take `Cc1nn(C)c(Cl)c1C1CCCN1C(=O)c1ccc2nncn2c1` (configuration not stated): the Percent Effect in test [1] was -1.25%; in test [2] it was 2.44%.

Take `CCn1nc(C)c2nc(C(C)C)nc(N3CCCCC3)c21`: the Percent Effect was 8.83% in test [1] and -36.2% in test [2].

With `CNc1cc2c(nn1)CCN(C(=O)c1cccc3c1OCO3)C2`, the results for the Percent Effect in test [1] and in test [2] were -7.31% and 1.76%, respectively.

As for `Cc1ccc(CNC(=O)NCCCn2nc3ccccn3c2=O)s1`, the Percent Effect in test [1] amounted to 7.2%; in test [2], 0.512%.

As for `Cn1cc(N2CCC(NC(=O)c3c(F)cccc3F)C2=O)cn1` (configuration not stated), the results for the Percent Effect in test [1] and in test [2] were 0.409% and -11.8%, respectively.

Consider `COc1cc(C(=O)NS(=O)(=O)c2cccc(C#N)c2)cc(Cl)c1OC`, for which the Percent Effect in test [1] is 0.845%; in test [2] it was 3.59%.

With `CN1CCCCC1c1ncc2c(n1)CCN(Cc1ccccc1Cl)C2` (configuration not stated), the figures for the Percent Effect in test [1] and in test [2] were 3.02% and -22.5%, respectively.

In the case of `CCC(O)CN1CCN(C(=O)c2ccnc(N(C)C)c2)CC1` (configuration not stated), the Percent Effect is -4.29% in test [1] and -17.1% in test [2].

As for `Cc1nc(O)c2nnn(C[C@H]3CCCN3C(=O)C(C)(C)C)c2n1`, the Percent Effect was 5.78% in test [1] and -7.47% in test [2].

Take `COC(=O)c1cc(C(=O)N2CCOCC2(C)C)n(-c2ccccc2)n1`: the Percent Effect was -4.48% in test [1] and 13.3% in test [2].

On to `CCOc1ccccc1C1CCCN1` (configuration not stated), for which the results for the Percent Effect in test [1] and in test [2] were 2.67% and -3.4%, respectively.

In the case of `O=C(c1ccc(O)cc1)N1CCN(C(=O)c2ccc3c(c2)COC3)CC1`, the values for the Percent Effect in test [1] and in test [2] were -1.8% and -20%, respectively.

Regarding `O=c1cc2c(nn1CN1CCOCC1)CCC2`, the figures for the Percent Effect in test [1] and in test [2] were 2.64% and -10.5%, respectively.

On to `CCn1ccnc1CN(C)C1CCCN(CCc2ccccc2)C1` (configuration not stated), for which the Percent Effect was -0.476% in test [1] and -36% in test [2].

For the compound `Cc1c(CN2CCCC(c3[nH]ncc3S(C)(=O)=O)C2)cnn1C` (configuration not stated), the figures for the Percent Effect in test [1] and in test [2] were -0.927% and -23.4%, respectively.

`Cc1cc(C)n(CC(=O)N2CCC(NS(C)(=O)=O)CC2)n1`: the Percent Effect in test [1] was -2.75%; in test [2], 32.8%.

As for `O=C(c1cccnc1N1CCOCC1)N1CCCC(n2ccnc2)C1` (configuration not stated), the Percent Effect in test [1] is -4.5%; in test [2], 31.6%.

`c1ccc2oc(N3CCCCC3Cn3cncn3)nc2c1` (configuration not stated): the Percent Effect in test [1] is -2.88%; in test [2], -18.7%.

As to `O=C(Cc1cccs1)NC1CCN(c2cccc(F)c2)CC1`, the figures for the Percent Effect in test [1] and in test [2] were 2.33% and -14.1%, respectively.

Take `CNC(=O)c1cc2c(nc1NCC1CC1)CCN(c1ccncn1)CC2`: the results for the Percent Effect in test [1] and in test [2] were -4.09% and -30.7%, respectively.

With `NC(=O)COc1cccc(C(=O)Nc2cnc3n2CCCC3)c1`, the Percent Effect is -0.557% in test [1] and -2.86% in test [2].

Regarding `Cc1cc2ccccc2n1CCC(=O)NCc1ncc[nH]1`, the Percent Effect in test [1] was -0.164%; in test [2], 4.66%.

Regarding `CN(C(=O)CCNC(=O)NC1CCCCC1)c1ccccc1`, the Percent Effect is -1.38% in test [1] and 4.9% in test [2].

On to `O=C(NCC1CC1)C1CN(C(=O)c2cccs2)CC12CCOCC2` (configuration not stated), for which the Percent Effect was determined as 5.88% in test [1] and 0.242% in test [2].

Regarding `CCc1csc(C2CCCN(C(=O)c3ccc(OC)nn3)C2)n1` (configuration not stated), the results for the Percent Effect in test [1] and in test [2] were -3.92% and 14.7%, respectively.

On to `CC(O)CC(C)(C)CNC(=O)NCc1cccc(-n2ccnc2)c1` (configuration not stated), for which the Percent Effect in test [1] is 1.43%; in test [2] it was -7.32%.

On to `C=C(C)C(=O)N1CCC(C(=O)c2cc(C)cnc2N)CC1`, for which the Percent Effect in test [1] was -5.78%; in test [2], -12%.

For `Cc1nc(C(C)C)sc1C(=O)NS(=O)(=O)c1ccc(C#N)cc1`, the Percent Effect was -3.09% in test [1] and 0.0303% in test [2].

For the compound `Cc1nn(C)c2c(NCCCn3cccn3)ncnc12`, the Percent Effect in test [1] is -6.88%; in test [2], -37.5%.

For `Cc1nc2cc(O)nn2c(C)c1CCC(=O)N(C)Cc1cscn1`, the Percent Effect was found to be 8.09% in test [1] and 4.66% in test [2].

With `CN1CCN(CC2CC2)C(=O)c2cnc(N3CC[C@@H](O)C3)nc21`, the figures for the Percent Effect in test [1] and in test [2] were 3.75% and -9.73%, respectively.

Take `Cc1cc2c(cc1C(=O)N1CC[C@H](CO)[C@@H](O)C1)OCCO2`: the values for the Percent Effect in test [1] and in test [2] were -0.915% and 8.21%, respectively.
